PubChem BioAssay AID1776 (NMMLSC, 2009)
The campaign covered roughly 190,000 compounds. About 490 (0.26%) were called active. Cut-off read from the data, not from the text of the source: active = fluorescence above about 89; inactive = the rest. The full list was thinned out, with actives kept by preference.

Experiment: green autofluorescence of compounds with GSH beads – biophysical, 488/530 nm, flow cytometry, artefact control, profiling panel (AID 1776);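 note: glutathione beads carrying GST-tagged Bcl family fusion proteins plus one bare bead set; values are compound well signal with DMSO vehicle wells as background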
Conditions: compound fluorescence 488/530 nm, at 10 µM, active compounds read high

Compound | fluorescence (KMESF)
COc1ccc(C)cc1S(=O)(=O)N(CC(=O)Nc1cccc([N+](=O)[O-])c1)c1ccc(C)cc1 | 11 (inactive)
O=C(c1ccc(OC2CCN(C(=O)c3cccnc3)CC2)cc1)N1CCCCCC1 | 11 (inactive)
COCCCNc1nc2c(-c3cccc(C(F)(F)F)c3)nnn2c2ccccc12 | 16 (inactive)
Cc1ccc2nc3n(c(=O)c2c1)CCC3 | 45 (inactive)
CCCCC(NC(=O)c1cccc(Br)c1)C(=O)O (stereo not drawn) | 10 (inactive)
OCCC1CN(Cc2ccccc2-c2ccco2)CCN1Cc1ccsc1 (stereo not drawn) | 17 (inactive)
CCC(C)c1ccc(NC(=S)NCc2ccccn2)cc1 (stereo not drawn) | 13 (inactive)
CC1(c2ccccc2Cl)NC(=O)N(CC(=O)NC(=O)NCc2ccco2)C1=O (stereo not drawn) | 27 (inactive)
Cc1ccc(NS(=O)(=O)c2ccc(C)c(NC(=O)COc3ccc4ccccc4c3)c2)c(C)c1 | 15 (inactive)
COC(=O)c1ccc(-c2noc(CN(Cc3ccccn3)CC3CCCO3)n2)cc1 (stereo not drawn) | 18 (inactive)
CC/C(Cc1ccccc1)=N/NC(=O)CCn1nnc2ccccc21 | 12 (inactive)
Cc1nccc(-c2ccc(-n3c(C)ccc3C)cc2)n1 | 9 (inactive)
COc1cc(-c2nnn(CC(=O)NCc3ccccc3)n2)cc(OC)c1OC | 13 (inactive)
Cc1cc(NC(=O)CN2C(=O)NC(CCc3ccccc3)C2=O)no1 (stereo not drawn) | 13 (inactive)
Cc1cc(NS(=O)(=O)c2ccc(NC(=S)NC(=O)c3ccc(F)cc3Cl)cc2)no1 | 12 (inactive)
CCOC(=O)CSc1nccc(N(C)C)c1C#N | 281 (active)
COc1ccc(/C=N/OCC(=O)N(Cc2ccccc2)c2ccccc2C(=O)O)cc1 | 6 (inactive)
O=C(CSc1ccc([N+](=O)[O-])cn1)Nc1ccc(N2CCOCC2)cc1 | 16 (inactive)
Cc1ccc(C(=O)NN(CCC#N)C2=NS(=O)(=O)c3ccccc32)cc1 | 20 (inactive)
Cc1cc(=O)[nH]c(SCc2cc(Cl)ccc2OC(F)F)n1 | 270 (active)
Cc1ccc(CN(Cc2cccnc2)C(=S)Nc2cc(Cl)ccc2C)cc1 | 15 (inactive)
CC1(C)CC(=O)NC=C(c2ccccc2)C1 | 272 (active)
NS(=O)(=O)c1ccc(NC(=S)NC(=O)c2cccc(Br)c2)cc1 | 19 (inactive)
Cc1cccc2c(=O)n3c(nc12)CCCCC3 | 267 (active)
CCCOCC(O)CC(CC)C(=O)NNC(=S)Nc1ccccc1 (stereo not drawn) | 13 (inactive)
CCN(CC)C(=O)CN(c1cccc([N+](=O)[O-])c1)S(=O)(=O)c1ccccc1 | 52 (inactive)
CC(C)(C)NC(=O)CN(C(=O)c1csnn1)c1ccccc1-c1ccccc1 | 14 (inactive)
COc1cc(CN2CCN(Cc3ccc(C)cc3)CC2)c([N+](=O)[O-])cc1OC | 14 (inactive)
